Source: PubChem BioAssay
MCF10A rerep = DNA re-replication induction in MCF 10a cells; AID 624296; Potency, µM (series often up to 46.1 µM), hits mostly activators; MCF 10A DNA re-replication, Hoechst nuclear intensity, 48 h; 2.9% of 350,000 active; further: nearly all actives have a fitted effect of over 50% in size
KB-V1 MDR tox = kills drug-selected multidrug resistant KB-V1 cells. KB-V1 MDR cells viability, CellTiter-Glo, 72 h. AID 1347076. 3.4% of 400,000 active. Potency, µM (doses to about 46.1 µM), usual class: cytotoxic; further: nearly all actives have a fitted effect of over 60% in size
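Luminescent ATP read-out (CellTiter-Glo, 10 min) measures survival of drug-selected KB-V1 MDR cells after 72 h, 37 degrees C compound exposure. Medium: phenol-red-free DMEM, 10% FBS. Values from fitted concentration-response curves.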
HT1080NT lethal = kills 2HG-producing HT-1080-NT fibrosarcoma cells | HT-1080-NT fibrosarcoma viability, CellTiter-Glo ATP luminescence, 48 h | Potency, µM (titrated, usually from 46.1 µM), actives largely listed as cytotoxic | 1.6% of 360,000 active | AID 686970;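 further: NT is the 2HG producing partner of a matched IDH1 knockdown line; nearly all actives have a fitted effect of over 55% in size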
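Toxicity toward the 2HG-producing NT line was scored as %Activity, normalised to DMSO and no-cell wells, from CellTiter-Glo luminescence after 48 hours' treatment.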
KB-3-1 tox = kills parental KB-3-1 adenocarcinoma cells. KB-3-1 viability, CellTiter-Glo ATP luminescence, 72 h. Potency, µM (titrated, usually from 46.1 µM), actives largely listed as cytotoxic. 1.4% of 400,000 active; further: nearly all actives have a fitted effect of over 60% in size
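Luminescent ATP read-out (CellTiter-Glo) measures survival of drug-naive KB-3-1 cells after 72 h compound exposure at 37 °C. Titration series was screened from lowest to highest concentration, with DMSO vehicle plates as background controls.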
SW480 rerep = inducers of DNA re-replication in SW480 colon cancer cells. SW480 DNA re-replication, Hoechst DNA content imaging, 48 h. Potency, µM (highest dose often 46.1 µM), hits mostly activators. 1.8% of 340,000 active. AID 624297; further: nearly all actives have a fitted effect of over 55% in size
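SW480 cells exposed to compounds for 48 hr at 37 C, 5% CO2, then Hoechst-stained 40 min. Nuclear DNA content imaged by fluorescence scanning (405 nm excitation, 500-530 nm emission); re-replication scored as increased high-intensity nuclei.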
HT1080 IDH1KD tx = HT-1080 IDH1 knockdown cell toxicity (counter line); HT-1080 IDH1 knockdown viability, ATP luminescence, 48 h; Potency, µM (titrated, usually from 46.1 µM), hits mostly cytotoxic; 2% of 360,000 active; AID 686971
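Using the IDH1-knockdown HT-1080 line run in the same batch and compound series as the NT line, viability after 48 h at 37 °C was determined by CellTiter-Glo luminescence and expressed as % activity.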
A number is an active result; – = inactive; ? = inconclusive; · = no result given; [ ] = dose if it differs, or a comment. Compounds with a hit are over-represented: about 7.9% of the library has one in this group of screens. The call rests on the fitted dose curve; in most records, active means well fitted curve in the direction sought with a large enough effect; inconclusive means small, poorly fitted or top-dose-only effect, or another doubt; inactive means no such curve, though single readings can be large; an effect the other way counts as inactive or inconclusive.

SMILES	MCF10A rerep	KB-V1 MDR tox	HT1080NT lethal	KB-3-1 tox	SW480 rerep	HT1080 IDH1KD tx
CC(=O)Oc1ccc(-c2ccc(C(=O)Nc3cccc(S(=O)(=O)N4CCOCC4)c3)cc2)cc1	–	?	?	?	–	10µM
Cc1ccsc1C=Nc1ccc(O)cc1	?	–	–	–	?	23µM
O=C(N/N=C/c1cc(Br)c(O)c(Br)c1O)c1cccnc1	–	–	?	?	?	10.3µM
Cc1ccsc1/C=C1\SC(N2CC(C)OC(C)C2)=NC1=O (centres undefined)	–	18µM	–	?	–	–
Cc1cc(C)nc(NC(N)=NCCc2ccccc2)n1	18.4µM	–	10.3µM	5.17µM	16.4µM	23.1µM
CN(C)/C=C/C(=O)/C=C/c1cn(-c2ncc(C(F)(F)F)cc2Cl)c2ccccc12	3.7µM	?	?	?	?	?
Cc1ccc(N=C2NC(=O)/C(=C/c3cccn3C)S2)c(C)c1	–	23.1µM	–	–	–	–
CC1(NC(=O)CSc2nnc(-c3ccco3)n2Cc2ccccc2)CCS(=O)(=O)C1 (centres undefined)	–	–	–	–	–	–
COC(=O)N(C)C[C@@H]1OCc2cnnn2CCCC(=O)N([C@H](C)CO)C[C@@H]1C	·	–	–	–	·	–
CCCCCC(=O)Nc1nc(C)c(-c2csc(Nc3ccccc3OC)n2)s1	?	–	–	–	–	–
CSCCC(NC(=O)C1CCC(C)CC1)C(=O)Nc1ccc(NC(C)=O)cc1 (centres undefined)	–	–	–	–	–	–
CN(/C=C/c1c([N+](=O)[O-])c(=O)n(C)c(=O)n1C)c1ccccc1	–	–	–	–	–	–
Nc1nnc(SCC(=O)Nc2cccc(S(=O)(=O)N3CCCCC3)c2)s1	?	–	–	–	?	–
CC(C)[C@H]1c2ccc(F)cc2CC[C@@]1(CCN(C)CCCc1nc2ccccc2[nH]1)OC(=O)C1CC1	·	20.6µM	·	?	·	·
O=C(NNc1ccccc1Br)C(O)(c1cccc(C(F)(F)F)c1)c1cccc(C(F)(F)F)c1	?	18µM	21µM	?	?	?
O=C(c1cn(-c2ccccc2)nc1-c1ccccc1)N1CCN(c2ccccn2)CC1	?	21µM	?	?	?	–
C=CCN(C(=O)c1csnn1)C(C(=O)NC1CCCCC1)c1ccc(F)cc1 (centres undefined)	?	–	–	–	–	–
COc1ccc(C2=Nn3c(nnc3-c3ccccc3F)SC2)cc1OCC1CC1	?	?	·	13µM	18µM	·
Nc1nc(CSC(=S)N2CCCCC2)nc(Nc2ccccc2)n1	–	?	–	–	–	–
CN(C(=O)COC(=O)/C=C/c1cccc([N+](=O)[O-])c1)C1CCS(=O)(=O)C1 (centres undefined)	–	–	23µM	?	–	16µM
C/C(=N\NC(=O)c1csc(C)c1C)c1ccc(Cl)s1	–	–	–	–	–	–
Cc1cc(Cl)ccc1-c1cc2nc(NCCCN(C)C)n(C)c(=O)c2s1	·	–	18µM	–	·	18µM
Cc1ccccc1OCCOC(=O)c1c(-c2ccccc2)noc1C	?	?	7.3µM	9.2µM	9.2µM	5.8µM
O=C(/C(=C/c1ccc(Cl)cc1)c1nc2ccccc2[nH]1)c1cccs1	5.2µM	?	16µM	–	?	16µM
Cn1c2ccc(F)cc2c2ncn(CCCN(CCO)CCO)c(=O)c21	–	–	?	–	–	?
SMILES	MCF10A rerep	KB-V1 MDR tox	HT1080NT lethal	KB-3-1 tox	SW480 rerep	HT1080 IDH1KD tx
CCCn1c(-c2cccs2)nc2nc3ccccc3nc21	–[0.0737 µM]	–	–	–	–	–
CC12CCC(=O)C=C1CCC1C2CCC2(C)C(c3csc(N)n3)CCC12 (centres undefined)	16µM	21µM	?	?	?	?
COc1ccc(C(C)(O)c2nc(-c3ccccc3C)cs2)cc1 (centres undefined)	·	5.2µM	?	4.6µM	·	9.2µM
COc1cc2sc3ccc(-c4ccc(CN5CCOCC5)cc4)cc3c(=O)c2cc1OC	6.5µM	13µM	–	?	–	–
Cc1ccc(S(=O)(=O)c2c(N)n(NC(=O)C3CC3)c3nc4ccccc4nc23)cc1	–	–	–	–	–	–
O=C(CSc1ccc(-c2ccco2)nn1)NCc1ccc(F)cc1	–	–	–	–	–	–
CCOC(=O)/C=C/C(=O)OCC(=O)Nc1cccc(Cl)c1Cl	?	?	–	–	–	–
O=C(O)CNC(=O)/C(=C/c1ccco1)NC(=O)/C=C/c1ccccc1	–	–	–	–	?	–
CC/C(C)=N\Nc1nc(-c2cc3cc(OC)ccc3oc2=O)cs1	?	–	?	–	?	15µM
COc1cc(CNCCN2CCOCC2)ccc1OCc1ccc(Cl)cc1Cl	?	?	26µM	?	?	21µM
CCOc1ccc(N2C(=O)CC(N3CCN(c4ccc([N+](=O)[O-])cc4)CC3)C2=O)cc1 (centres undefined)	–	–	–	–	–	–
CC1CCc2nc(NC(=O)CN3CCN(c4ccccc4)CC3)sc2C1 (centres undefined)	–	–	–	–	–	–
N#CCNC(=O)C1CC(=O)N(CCc2ccc(F)cc2)C1 (centres undefined)	?	–	–	–	–	–
CN1CCN(CCCNC(=O)c2ccc3c(=O)n(CCc4ccccc4)c(=O)[nH]c3c2)CC1	–	–	–	–	1.6µM	–
Cc1ccc(S(=O)(=O)N2CCCCC2)cc1NC(=O)c1ccco1	·	–	–	–	·	–
CCc1ccc(NC(=S)NCc2cccnc2)cc1	–	–	–	–	–	–
Cc1ccc(C(=O)Nc2cccc(S(=O)(=O)N3CCCCC3)c2)cc1[N+](=O)[O-]	?	?	–	20.6µM	–	–
CCS(=O)(=O)Nc1cc2c3c(c1)CCN3C(=O)CC2	–	?	–	–	–	–
CCC(c1nnc(SC(C)C(=O)NC2CC2)n1-c1ccc(OC)cc1)N(C)C (centres undefined)	–	?	–	–	–	–
O=C(Nc1ccc(Br)cc1)c1cc2ccccn2n1	–	–	–	?	–	–
